The entries come from a sample that favours hits as a whole.
HT1080 IDH1KD tx: qHTS for induction of synthetic lethality in tumor cells producing 2HG: qHTS for the HT-1080-IDH1KD cell line | Potency, µM (top dose mostly 46.1 µM), usual class: cytotoxic | HT-1080 IDH1 knockdown viability, ATP luminescence, 48 h | actives 2% (n = 360,000)
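HT-1080-IDH1KD cells (IDH1 knocked down), 750/well in RPMI with 5% FBS, treated with compound 48 h at 37 degrees C. Viability by CellTiter-Glo luminescence, normalised to DMSO and no-cell wells; concentration-response curves classed.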
TDP1 cell noCPT: qHTS for Inhibitors of human tyrosyl-DNA phosphodiesterase 1 (TDP1): qHTS in cells in absence of CPT; DT40 Tdp1-/- hTDP1 cells, no CPT, ATP luminescence, 48 h; actives 15% (n = 420,000); Potency, µM (highest dose often 46.2 µM), most hits filed as inhibitors; AID 686978, 2013; also: nearly all actives have a fitted effect of over 55% in size
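Compound effects on proliferation are scored in DT40 Tdp1-/-;hTDP1 cells in the absence of CPT. ATP levels (CellTiter-Glo luminescence) are recorded after a ≥48 hr, 37 °C incubation.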
IL1B secr inh: qHTS for Inhibitors of Inflammasome Signaling: IL-1-beta AlphaLISA Primary Screen. THP-1 LPS/ATP IL-1B secretion, AlphaLISA, 16 h; hits give low values. activity change, % at 57.5 µM. actives 4.7% (n = 360,000); in the data active = activity change below about -50%; inconclusive = mostly about -30% to -49%
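Secreted IL-1B measured by AlphaLISA bead assay after 16 h compound exposure of THP-1 cells; compounds (final up to 57.5 uM) added 1 h before LPS (250 ng/mL) and ATP (1.25 mM) stimulation; lower signal means less secretion.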
TDP1 cell CPT: qHTS for Inhibitors of human tyrosyl-DNA phosphodiesterase 1 (TDP1): qHTS in cells in presence of CPT; Potency, µM (top dose mostly 46.2 µM), most hits filed as inhibitors; chicken DT40 Tdp1-/-;hTDP1 cells + 20 nM CPT, ATP luminescence, 48 h; actives 12% (n = 420,000); AID 686979, 2013; also: nearly all actives have a fitted effect of over 55% in size
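Chicken DT40 Tdp1-/- cells stably complemented with human TDP1 were seeded at 400 cells/well in medium containing 20 nM camptothecin, exposed to pin-transferred compounds, and grown at 37 °C for at least 48 hr. Viability was read as ATP luminescence.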
HT1080-NT tox: qHTS for induction of synthetic lethality in tumor cells producing 2HG: qHTS for the HT-1080-NT fibrosarcoma cell line; HT-1080-NT fibrosarcoma viability, CellTiter-Glo ATP luminescence, 48 h; Potency, µM (doses to about 46.1 µM), actives largely listed as cytotoxic; AID 686970, 2013; actives 1.6% (n = 360,000);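 also: NT is the 2HG producing partner of a matched IDH1 knockdown line; nearly all actives have a fitted effect of over 55% in size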
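Luminescent CellTiter-Glo readout after 48 hours of compound exposure at 37 degrees C defined viability of HT-1080-NT cells. Activity was normalized to DMSO wells and cell-free media wells; concentration-response curves were fitted and assigned curve classes.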
12-LOX inh: Primary qHTS assay for inhibitors of human arachidonate 12S-lipoxygenase (ALOX12): Round 2 | Polyunsaturated fatty acid lipoxygenase ALOX12 (Homo sapiens), P18054 | purified 12hLO, xylenol orange hydroperoxide absorbance | Potency, µM (titrated, usually from 108 µM), usual class: inhibitors | actives 1.1% (n = 580,000) | AID 1671190, 2021
Target sequence (P18054 whole entry, looked up): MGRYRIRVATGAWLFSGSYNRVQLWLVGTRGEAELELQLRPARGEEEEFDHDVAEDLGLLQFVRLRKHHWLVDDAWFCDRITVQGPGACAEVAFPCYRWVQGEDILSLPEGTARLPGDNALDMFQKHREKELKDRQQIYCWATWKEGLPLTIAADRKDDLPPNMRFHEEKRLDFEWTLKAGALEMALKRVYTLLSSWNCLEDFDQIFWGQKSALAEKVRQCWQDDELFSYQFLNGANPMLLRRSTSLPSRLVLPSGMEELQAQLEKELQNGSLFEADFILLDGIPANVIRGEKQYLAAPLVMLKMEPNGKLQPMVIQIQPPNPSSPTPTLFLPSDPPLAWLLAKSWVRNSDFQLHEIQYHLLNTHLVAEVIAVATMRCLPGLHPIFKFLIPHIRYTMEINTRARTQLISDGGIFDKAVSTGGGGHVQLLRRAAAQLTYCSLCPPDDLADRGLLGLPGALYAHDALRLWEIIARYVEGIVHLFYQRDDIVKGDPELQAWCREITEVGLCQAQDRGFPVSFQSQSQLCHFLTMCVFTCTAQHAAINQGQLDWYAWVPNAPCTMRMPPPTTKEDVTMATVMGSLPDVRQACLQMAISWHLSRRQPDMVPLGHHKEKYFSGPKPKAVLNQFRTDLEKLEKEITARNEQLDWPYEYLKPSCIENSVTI
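Purified human 12hLO (150 nM final) in 25 mM Hepes, 0.01% Triton X-100, pH 7.0 was preincubated 15 min at room temperature with compound. Then 40 uM arachidonic acid was added, 30 min. Hydroperoxide was read by Fe-XO absorbance ratio 573/405 nm.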
Numbers stand for hits; - = inactive; ? = inconclusive; . = no result given; ! = not confirmed by another sample; [ ] = another dose, or the depositor's remark. Unless noted, calls follow the shape of the dose curve; as a rule, active = well fitted curve in the direction sought with a large enough effect; inconclusive = small, poorly fitted or top-dose-only effect, or another doubt; inactive = no such curve, though single readings can be large; an effect the other way counts as inactive or inconclusive.

SMILES | HT1080 IDH1KD tx | TDP1 cell noCPT | IL1B secr inh | TDP1 cell CPT | HT1080-NT tox | 12-LOX inh
Cn1c(=O)c2nc(Cl)n(Cc3ccc(Cl)cc3)c2n(C)c1=O | . | . | . | . | . | -
c1ccc(COc2ncnc3c2ncn3CCCNCc2cccs2)cc1 | - | ? | - | - | - | -
CCOc1ccc2nc(SC3CC(=O)N(c4ccc(OC)cc4OC)C3=O)sc2c1 (stereo not given) | ? | 3.3µM | - | 4.6µM | ? | -
CCOC(=O)Cc1c(C)nc2c(-c3ccc(Cl)cc3)c[nH]n2c1=O | - | ? | - | ? | - | -
COc1cccc(-c2noc(C3CCCN(C(=O)Cc4ccccc4)C3)n2)c1 (stereo not given) | - | 18.4µM | - | 18.4µM | - | -
COc1ccc(-c2cc(-c3ccccc3)c(C#N)c(=S)[nH]2)cc1 | - | - | - | - | - | -
O=C(Nc1cccc(C(F)(F)F)c1)c1csc(-c2ccncc2)n1 | - | ? | ? | - | - | -
CC(=O)N1c2ccc(S(=O)(=O)N3CCC(C(=O)Nc4cccc(F)c4)CC3)cc2CC1C (stereo not given) | - | ? | - | 16.4µM | - | -
CCn1c2ccccc2c2cnc(N=CN(C)C)c(C#N)c21 | - | 15µM | - | ? | - | -
COc1ccc(/C=C2\SC(=S)N(CCC(=O)NCCCN3CCOCC3)C2=O)cc1 | - | ? | -65.9 | - | - | -
O=C1/C(=C\c2cc(Cl)c(O)c(Cl)c2)SC(=S)N1Cc1ccccc1 | ? | 2.3µM | - | 6.5µM | ? | -
Cc1cc(C(=O)Nc2ccc(OCc3ccccc3)cc2)c(C)o1 | ? | ? | -60 | ? | ? | -
COc1ccc(OC)c(N(CC(=O)Nc2cccnc2)S(=O)(=O)c2ccccc2)c1 | 3.3µM | ? | - | ? | 6.5µM | -
CC(=O)N1CCN(c2ccc(S(=O)(=O)N3CCCCC3)cc2[N+](=O)[O-])CC1 | - | ? | - | - | - | -
O=C1NC2(CCCN(Cc3ccc(OC(F)(F)F)cc3)C2)Oc2ccccc21 (stereo not given) | . | . | . | . | . | -
CSc1nccc(-c2sc(SC)c(C#N)c2-c2ccccc2)n1 | - | ? | - | - | - | ?
Cc1cc2nnc(SCC(=O)NCc3ccco3)n2c2ccccc12 | ? | 4.6µM | - | 4.6µM | ? | -
CCn1ccnc1CN(C)Cc1nc(Cc2cccc(C(F)(F)F)c2)no1 | - | - | - | - | - | -
Cc1ccccc1S(=O)(=O)N1CC(C(=O)O)=CC[C@H]1c1ccc(Cl)cc1 | - | - | - | - | - | -
COc1ccc(OC)c([S+](=O)([O-])c2nnn3c2nc(NCCCOC(C)C)c2ccccc23)c1 | . | . | . | . | . | -[6.33 µM]
COC(=O)c1ccccc1NC(=O)c1cnn2c(C(F)F)cc(C3CC3)nc12 | ? | 15µM | - | ? | ? | -
COC(=O)c1cc(CN)cs1 | . | . | . | . | . | -
CCOc1ccc2nc(N(CCCN(C)C)C(=O)c3ccc(S(=O)(=O)N4CCCC4)cc3)sc2c1 | - | - | - | ? | - | ?
Cc1scc(CN2CCN(c3ccccc3F)CC2)c1C | . | ? | . | - | . | ?
CCOc1ccccc1N(CC(=O)Nc1cccc(OC)c1)S(=O)(=O)c1ccccc1 | - | ? | - | 29µM | - | -
SMILES | HT1080 IDH1KD tx | TDP1 cell noCPT | IL1B secr inh | TDP1 cell CPT | HT1080-NT tox | 12-LOX inh
CCCCN(CCCC)c1ccc(Cn2ccc3ccccc32)cc1 | . | 8.9µM | . | 7.9µM | . | .
CO/N=C/c1ccc(Oc2ccc([N+](=O)[O-])cc2[N+](=O)[O-])c(OC)c1 | ? | 16µM | - | ? | ? | -
O=C1N[C@@H](Cc2ccccc2)C(=O)N2CCC[C@@H]12 | - | - | - | - | - | -
Cc1ccc(-c2n[nH]c(=S)c3ccccc23)cc1 | - | ? | - | ? | - | -
CC(=O)OC1c2c(ccc3ccc(=O)oc23)OC(C)(C)C1OC(=O)CC(C)C (stereo not given) | - | 18.4µM | - | 23.1µM | - | -
CCO[C@@H]1OC(C(=O)N2CCN(Cc3ccccc3)CC2)=C[C@H](c2csc3ccccc23)[C@H]1CCCO | - | 29µM | -54 | 13µM | ? | -
COC(=O)c1cccc(NC(=S)NCc2ccc(Cl)cc2)c1 | - | ? | - | ? | - | ?
COc1ccc(/C=c2\s/c(=C\C(=O)C(C)(C)C)[nH]c2=O)cc1O | - | ? | ? | 14.6µM | - | ?
Cc1ccc(C(=O)NCCn2c(C)cc3ccccc32)cc1C | . | 10.3µM | . | 11.6µM | . | ?
COc1cc(/C=C2\C(=O)N(CCC#N)N=C2C)ccc1OCC(=O)Nc1ccccc1 | - | ? | -60.8 | ? | - | ?
N#CCCN1CCN(C(=S)c2ccc(-c3ccc(Cl)cc3)o2)CC1 | - | ? | - | ? | - | .
Cc1cc2nc(-c3ccc(SCC(=O)N4CCN(C(=O)c5ccco5)CC4)nc3)[nH]c2cc1C | ? | ? | ? | ? | ? | -
COc1cc2ncc(S(=O)(=O)c3ccccc3)c(N3CCCC(C)C3)c2cc1OC (stereo not given) | ? | 12µM | - | ? | - | ?
Cn1c(=N)n(CC(=O)c2cccs2)c2ccccc21 | - | - | - | ? | - | -
Cc1ccc(CNC(=O)c2nnn(CC(=O)Nc3cc(C)ccc3C)c2N)cc1 | . | - | . | - | . | -
CCn1c(=O)cc(SCC(=O)NCc2ccc(OC)cc2OC)c2ccccc21 | . | - | . | - | . | -
Clc1ccc(C(c2ccccc2)N2CCN(c3ccccn3)CC2)cc1 (stereo not given) | - | 18µM | - | ? | - | -
C(=Nc1cnc2ccccc2c1)c1ccnc2ccccc12 | . | 2.82µM | . | 2.82µM | . | .
Cc1ccccc1N(C)C1CN(C(=O)c2ccccc2)C1 | . | . | . | . | . | -[12.5 µM]
COc1cc(/C=N/NC(=O)c2cccs2)ccc1O | - | - | - | - | - | -
CCCSc1nnc(Cn2c(=O)sc3ccccc32)n1-c1ccccc1 | - | 18µM | - | ? | - | -
O=C(Nc1nnc(-c2ccc(Cl)cc2)o1)c1nc2ccccc2s1 | - | 21µM | - | ? | - | -
CCOC(=O)c1ccc(-c2ccc(/C=C(\C#N)C(=O)Nc3cccc(C)c3)o2)cc1 | . | . | . | . | . | -
CCC1(O)CCCC2C3CCC4CC(=O)CCC4(C)C3C(=O)CC21C (stereo not given) | - | - | - | - | - | -
